The source made the active and inactive calls.

We go through five molecules from PubChem BioAssay.

The subject of assay [1] is Plasmodium falciparum Sir2 (PF13_0152, Sir2A). Description: pfSir2 binders on small-molecule microarrays, primary screen, biochemical, small-molecule microarray, 635 nm fluorescence (AID 1098).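 Note: score merges spot fluorescence intensity with its signal-to-noise ratio.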 The following applies: small-molecule microarray binding, fluorescence 635 nm; higher = more signal.
A short description of assay [2]: small-molecule microarray binders of probe aDKK1, primary screen, biochemical, biotinylated probe, 635/667 nm fluorescence (AID 1099).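 Note: score merges 667nm spot fluorescence with signal to noise across triplicate slides.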 The following applies: higher = more signal.
A short description of assay [3]: small-molecule microarray binders of probe aCHRDL2, primary screen, biochemical, biotinylated probe, 635/667 nm fluorescence (AID 1100). The following applies: higher = more signal.
A short description of assay [4]: splicing luciferase reporter signal modulators, primary screen, spliceosome inhibition project, cell-based, HEK293, splice +/- reporter (AID 1101).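 Note: HEK293 cells carrying a splicing-competent luciferase reporter gene; test concentration not given here.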 The following applies: luminescence, 24 h, higher = more signal, called active from +8 up or from −8 down. On the technique in general: Reporter assays use an easily measured gene product as a stand-in for the process of interest.

In assay [5] the target is Fibroblast growth factor 10 (Homo sapiens) (UniProt O15520). Kind of assay: FGF10 binders on small-molecule microarrays, primary screen, biochemical, small-molecule microarray, 635 nm fluorescence (AID 1102). The following applies: FGF10 binding, fluorescence 635 nm, higher = more signal.
Assay [6] deals with glycogen synthase kinase-3 (GSK3A per assay name; protocol says GSK3B). Description: GSK3 binders on small-molecule microarrays, primary screen, biochemical, small-molecule microarray, 635 nm fluorescence, GSK3A (AID 1103). Note: the record names both GSK3A and GSK3B. The following applies: small-molecule microarray binding, fluorescence 635 nm; higher = more signal.
Assay [7] addresses Epidermal growth factor receptor (Homo sapiens) (UniProt P00533). Description: EGFR binders on small-molecule microarrays, primary screen, biochemical, small-molecule microarray, 635 nm fluorescence (AID 1104).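 Note: score merges 667 nm emission intensity with spot signal to noise over triplicate slides.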 The following applies: EGFR binding, higher = more signal.
In assay [8] the target is Follistatin-related protein 3 (Homo sapiens) (UniProt O95633). Kind of assay: FSTL3 binders on small-molecule microarrays, primary screen, biochemical, small-molecule microarray, 635 nm fluorescence (AID 1105).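 Note: score merges emission near 667 nm and signal to noise per printed spot across three slides.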 The following applies: FSTL3 binding, higher = more signal.
The target of assay [9] is Dickkopf-related protein 1 (Homo sapiens) (UniProt O94907). Kind of assay: DKK1 binders on small-molecule microarrays, primary screen, biochemical, small-molecule microarray, 635 nm fluorescence scan (AID 1106).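 Note: score merges emission near 667 nm with signal to noise over three replicate slides.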 The following applies: DKK1 binding, higher = more signal.
Assay [10] relates to Inhibin beta A chain (activin A). Description: INHBA (activin A) binders on microarrays, primary screen, biochemical, small-molecule microarray, 635 nm fluorescence scan (AID 1107).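 Note: mouse activin A protein probed at 4.33 µg/mL on printed slides; score merges bound-protein fluorescence near 667 nm with spot signal-to-noise.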 The following applies: small-molecule microarray binding, higher = more signal.
Assay [11] has as its system Human papillomavirus type 1a protein E7 (residues 44-93). Description: HPV1a E7 fragment binders on microarrays, primary screen, biochemical, small-molecule microarray, residues 44-93, 635 nm fluorescence (AID 1108).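 Note: E7 fragment applied at 1 µg/mL in TBST for 1 h at 4 C; score combines spot fluorescence with its signal to noise ratio.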 The following applies: small-molecule microarray binding, fluorescence 635 nm; higher = more signal.
Assay [12] in a line: modulators of HCV replicon luciferase signal, primary screen, HCV replication inhibitor project, Huh7 cells, luciferase reporter (AID 1109).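 Note: huh7 hepatoma cells harbouring a luciferase neomycin HCV replicon reporter; luciferase luminescence as measure of HCV replicon replication; test concentration not given here.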 The following applies: 48 h, higher = more signal.
The target in assay [13] is Left-right determination factor 2 (Homo sapiens) (UniProt O00292). Kind of assay: LEFTY2 binders on small-molecule microarrays, primary screen, biochemical, small-molecule microarray, 635 nm fluorescence scan (AID 1110). The following applies: LEFTY2 binding, higher = more signal.
Assay [14] addresses Calmodulin-1 (Homo sapiens) (UniProt P0DP23). Kind of assay: CALM1 binders on microarrays, EGTA buffer, profiling panel, biochemical, small-molecule microarray, Cy5-labelled CALM1 (AID 1111).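 Note: labelled calmodulin applied in Tris saline Tween buffer holding calcium plus EGTA and DTT.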 The following applies: Cy5-CALM1 binding fluorescence, higher = more signal.
Assay [15] shares this target. Description: calcium-bound CALM1 binders on microarrays, profiling panel, artefact control for SMM control-protein annotation, biochemical, small-molecule microarray, Cy5-labelled CALM1, plus calcium (AID 1112).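 Note: score merges spot fluorescence with signal to noise from triplicate slides.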 The following applies: Cy5-CALM1 binding fluorescence, higher = more signal.
A short description of assay [16]: small-molecule microarray binders of probe aWnt5a, primary screen, biochemical, biotinylated probe, 635/667 nm fluorescence (AID 1113).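 Note: score merges 667 nm fluorescence intensity with signal-to-noise per printed feature.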 The following applies: higher = more signal.
Assay [17] in a line: small-molecule microarray binders of probe aShh, primary screen, biochemical, biotinylated probe, 635/667 nm fluorescence (AID 1114).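 Note: probe is biotin-labelled aShh protein from a stem cell growth factor screen; measures binding of labelled protein to compounds printed on the slide; score merges feature fluorescence at 667 nm with signal-to-noise.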 The following applies: higher = more signal.
A short description of assay [18]: small-molecule microarray binders of probe aNog, primary screen, biochemical, biotinylated probe, 635/667 nm fluorescence (AID 1115).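 Note: probe is biotinylated aNog protein used at 0.15 µg/mL for 1 h at 4 C; z-score combines 667 nm fluorescence of each spot with its signal to noise.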 The following applies: higher = more signal.
Assay [19] deals with Torsin-1A-interacting protein 1 (Homo sapiens) (UniProt Q5JTV8). Description: LAP1 binders from COS7 cell lysate, primary screen, small-molecule microarray, 635/667 nm fluorescence (AID 1116). The following applies: COS7-hLAP1 lysate binding, 635 nm fluorescence, higher = more signal.
The target in assay [20] is Alpha-bungarotoxin (Bungarus multicinctus) (UniProt P60615). Description: alpha-bungarotoxin binders on microarray, profiling panel, artefact control for SMM control protein annotation, biochemical, small-molecule microarray, Alexa647 label, 635/667 nm fluorescence (AID 1117). The following applies: alpha-BTX-A647 binding fluorescence, higher = more signal.
Alpha-bungarotoxin (Bungarus multicinctus), sequence (P60615 whole entry, looked up): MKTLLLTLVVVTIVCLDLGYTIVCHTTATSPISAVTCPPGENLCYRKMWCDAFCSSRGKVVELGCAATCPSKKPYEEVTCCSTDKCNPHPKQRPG

Follistatin-related protein 3 (Homo sapiens), sequence (O95633 whole entry, looked up): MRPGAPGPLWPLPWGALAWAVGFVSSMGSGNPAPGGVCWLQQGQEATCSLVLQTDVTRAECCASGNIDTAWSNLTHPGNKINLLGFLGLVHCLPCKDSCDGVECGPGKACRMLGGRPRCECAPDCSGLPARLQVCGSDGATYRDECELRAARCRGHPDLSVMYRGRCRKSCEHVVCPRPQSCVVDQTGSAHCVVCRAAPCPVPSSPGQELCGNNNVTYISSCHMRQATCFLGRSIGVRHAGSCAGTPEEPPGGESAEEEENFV
Fibroblast growth factor 10 (Homo sapiens), sequence (O15520 whole entry, looked up): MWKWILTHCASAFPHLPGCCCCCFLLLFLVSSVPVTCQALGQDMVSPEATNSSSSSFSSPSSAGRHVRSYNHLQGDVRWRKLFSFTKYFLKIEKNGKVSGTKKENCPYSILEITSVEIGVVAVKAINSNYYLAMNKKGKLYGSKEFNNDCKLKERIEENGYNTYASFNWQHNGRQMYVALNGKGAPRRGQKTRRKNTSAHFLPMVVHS
Torsin-1A-interacting protein 1 (Homo sapiens), sequence (Q5JTV8 whole entry, looked up): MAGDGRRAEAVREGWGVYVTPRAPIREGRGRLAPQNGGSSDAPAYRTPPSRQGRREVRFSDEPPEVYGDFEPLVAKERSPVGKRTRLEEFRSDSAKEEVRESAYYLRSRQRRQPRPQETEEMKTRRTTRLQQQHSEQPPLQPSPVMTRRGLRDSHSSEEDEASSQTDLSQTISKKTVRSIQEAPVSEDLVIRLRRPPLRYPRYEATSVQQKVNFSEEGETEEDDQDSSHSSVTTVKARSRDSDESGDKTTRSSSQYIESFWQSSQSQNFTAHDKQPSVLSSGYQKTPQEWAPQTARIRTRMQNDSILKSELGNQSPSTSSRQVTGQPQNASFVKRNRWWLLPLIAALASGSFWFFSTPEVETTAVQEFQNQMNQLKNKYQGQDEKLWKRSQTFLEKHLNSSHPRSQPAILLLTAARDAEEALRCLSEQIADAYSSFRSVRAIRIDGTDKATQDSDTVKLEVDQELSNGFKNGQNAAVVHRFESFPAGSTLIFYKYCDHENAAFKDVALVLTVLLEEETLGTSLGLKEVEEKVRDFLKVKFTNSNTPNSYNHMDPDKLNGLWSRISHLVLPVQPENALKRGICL
Dickkopf-related protein 1 (Homo sapiens), sequence (O94907 whole entry, looked up): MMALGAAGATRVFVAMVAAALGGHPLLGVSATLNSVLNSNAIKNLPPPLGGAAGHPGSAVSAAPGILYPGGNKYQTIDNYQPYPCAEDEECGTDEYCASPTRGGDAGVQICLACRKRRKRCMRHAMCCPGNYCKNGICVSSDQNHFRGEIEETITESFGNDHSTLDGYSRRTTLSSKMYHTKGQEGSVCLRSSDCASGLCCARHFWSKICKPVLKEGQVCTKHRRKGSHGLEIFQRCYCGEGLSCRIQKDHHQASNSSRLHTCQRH
Epidermal growth factor receptor (Homo sapiens), sequence (P00533 whole entry, looked up): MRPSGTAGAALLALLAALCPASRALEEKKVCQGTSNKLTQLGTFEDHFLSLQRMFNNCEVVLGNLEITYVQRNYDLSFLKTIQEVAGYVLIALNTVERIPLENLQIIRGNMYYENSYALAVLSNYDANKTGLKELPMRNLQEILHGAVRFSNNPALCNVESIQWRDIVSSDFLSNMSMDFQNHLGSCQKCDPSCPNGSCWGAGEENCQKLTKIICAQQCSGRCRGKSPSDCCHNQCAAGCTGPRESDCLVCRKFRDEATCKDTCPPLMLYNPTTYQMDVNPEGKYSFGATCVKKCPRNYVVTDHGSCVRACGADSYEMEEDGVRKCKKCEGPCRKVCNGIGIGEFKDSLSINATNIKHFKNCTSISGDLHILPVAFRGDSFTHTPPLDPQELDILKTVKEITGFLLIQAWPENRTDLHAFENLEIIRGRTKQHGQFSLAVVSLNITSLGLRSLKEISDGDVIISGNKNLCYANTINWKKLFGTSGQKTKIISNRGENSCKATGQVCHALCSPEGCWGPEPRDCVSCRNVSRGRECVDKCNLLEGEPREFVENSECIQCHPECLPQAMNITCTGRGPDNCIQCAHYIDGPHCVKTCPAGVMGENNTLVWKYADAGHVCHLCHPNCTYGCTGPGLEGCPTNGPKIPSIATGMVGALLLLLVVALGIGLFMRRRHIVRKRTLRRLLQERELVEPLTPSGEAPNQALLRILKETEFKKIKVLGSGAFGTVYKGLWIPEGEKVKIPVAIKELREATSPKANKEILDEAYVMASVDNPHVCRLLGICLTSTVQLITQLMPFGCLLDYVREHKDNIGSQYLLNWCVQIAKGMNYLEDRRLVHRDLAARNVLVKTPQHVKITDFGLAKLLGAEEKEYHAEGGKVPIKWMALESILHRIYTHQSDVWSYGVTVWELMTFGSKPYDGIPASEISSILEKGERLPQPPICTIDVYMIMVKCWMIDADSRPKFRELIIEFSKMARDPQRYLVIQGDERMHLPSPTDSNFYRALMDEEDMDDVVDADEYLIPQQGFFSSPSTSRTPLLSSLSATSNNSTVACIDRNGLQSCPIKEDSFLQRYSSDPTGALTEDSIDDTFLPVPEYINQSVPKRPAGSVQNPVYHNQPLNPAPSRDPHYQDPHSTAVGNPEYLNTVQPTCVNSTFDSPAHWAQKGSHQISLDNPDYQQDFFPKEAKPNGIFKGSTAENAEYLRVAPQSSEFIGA
Left-right determination factor 2 (Homo sapiens), sequence (O00292 whole entry, looked up): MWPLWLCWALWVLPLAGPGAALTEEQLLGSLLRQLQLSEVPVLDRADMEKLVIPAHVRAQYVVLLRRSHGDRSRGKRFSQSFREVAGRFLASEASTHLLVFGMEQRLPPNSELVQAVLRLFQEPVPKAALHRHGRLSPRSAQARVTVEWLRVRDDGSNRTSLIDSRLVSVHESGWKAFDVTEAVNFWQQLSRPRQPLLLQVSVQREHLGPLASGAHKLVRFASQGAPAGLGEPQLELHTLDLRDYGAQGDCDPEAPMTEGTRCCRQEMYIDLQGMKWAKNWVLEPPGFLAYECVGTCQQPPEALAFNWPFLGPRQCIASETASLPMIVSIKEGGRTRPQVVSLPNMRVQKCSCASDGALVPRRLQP

As to `CC(C)C[C@@H]1NC(=O)[C@@H]2C[C@H](C(=O)NCCCCCNC(=O)CS)[C@H](c3ccc(O)cc3)N2C1=O`, the composite z-score in assay [1] was 1.67; in assay [2], -0.1; in assay [3] it was -0.03; in assay [5], -0.113; in [6] it was -0.0192; in [7], 0.135. In addition, the composite z-score in assay [8] was 0.286; in assay [9] it was 0.353; in assay [10], -0.111; in assay [11], 1.37; in assay [13], 0.104; in assay [14] it was 1.18. For the same molecule, the composite z-score in assay [15] was 0.194; in assay [16] it was -0.12; in [17], 0.0637; in assay [18] it was -0.12; in assay [19], 0.097; in assay [20] it was 0.136. Besides, the results for the z-score in assay [4] and in assay [12] were -3.37 (inactive) and 2.04, respectively.

On to `CC1CC/C=C\[C@H]2OC34C=CCN(C(C)C)C(=O)[C@H]3N(C(C)CO)C(=O)[C@@H]4C2C(=O)O1` (stereo not given in full), for which the composite z-score is 0.048 in [1]; -0.27 in assay [2]; -0.335 in assay [3]; -0.171 in [5]; -0.297 in [6]; -0.467 in assay [7]. In addition, the composite z-score in assay [8] is 0.0275; in [9], 0.165; in [10], 0.727; in assay [11], -0.607; in [13], -0.334; in assay [14], -0.174. Besides, the composite z-score was -0.824 in assay [15]; -0.128 in assay [16]; -0.304 in assay [17]; -0.0381 in [18]; 0.0726 in assay [19]; -0.215 in assay [20]. In addition, the z-score in [4] is -0.789 (inactive); in [12] it was -1.43.

With `O=C1OC[C@@H](c2ccccc2)n2cc(/C=C/c3ccccc3)cc21`, the composite z-score is 0.753 in assay [1]; -0.222 in assay [2]; 0.0504 in assay [3]; -0.256 in [5]; -0.678 in [6]; -0.609 in assay [7]. The composite z-score was -0.513 in assay [8]; -0.161 in [9]; 0.0778 in [10]; 0.06 in assay [11]; -0.623 in [13]; -0.638 in assay [14]. Besides, the composite z-score in [15] is -1.27; in assay [16] it was -0.197; in [17], -0.0709; in assay [18], -0.367; in [19] it was -0.948; in [20], 0.45. Besides, the z-score in assay [4] is -1.55 (inactive); in [12], -0.18.

Take `[N-]=[N+]=Nc1ccccc1C[C@@]1(C(=O)NCC(O)CO)N=C(c2ccc(OCCCO)cc2)O[C@@H]1c1ccccc1N=[N+]=[N-]` (stereo not given in full): the composite z-score in assay [1] is 1.05; in assay [2], 0.106; in [3], 1.09; in [5], 0.233; in assay [6], 0.446; in assay [7], -0.283. The composite z-score was 0.855 in assay [8]; -0.67 in assay [9]; 1.33 in assay [10]; 0.796 in assay [11]; -0.458 in [13]; 2.15 in assay [14]. Besides, the composite z-score is 0.176 in assay [15]; 0.0586 in assay [16]; 0.348 in [17]; -0.596 in [18]; 1.64 in assay [19]; 0.427 in [20]. Moreover, the results for the z-score in assay [4] and in assay [12] were 8.25 (active) and -3.13, respectively.

Regarding `C=C(CC1([C@@H](NP(=O)(c2ccccc2)c2ccccc2)[C@H]2C[C@@H]2CCCC)CC1)c1cccc(OC)c1`, the composite z-score was -0.167 in [1]; 0.91 in [2]; 1.15 in assay [3]; 0.158 in assay [5]; -0.3 in assay [6]; -0.28 in [7]. Also, the composite z-score is 0.463 in assay [8]; -1.14 in [9]; 1.03 in assay [10]; 0.812 in assay [11]; -0.872 in assay [13]; 1.48 in assay [14]. The composite z-score is 0.691 in assay [15]; 0.103 in [16]; 0.313 in [17]; 1.46 in [18]; 0.182 in assay [19]; -0.306 in assay [20]. The z-score in [4] is -2.52 (inactive); in assay [12] it was -1.79.
